Compound activity as filed in PubChem BioAssay.
A selection: hits, their analogues and other compounds. The true share with any hit is near 1.4%.
CCT modulator – modulators of cytosolic chaperonin (CCT/TRiC) activity. AID 651819. purified chaperonin ATPase assay, HTRF ADP detection, 30 min. hit rate 0.3% among 360,000. activity change, % (test concentration not listed), hits read low; in the data active = activity change below about -30%; note: % is set by controls: 0 for no effect and ±100 for the full control effect
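TRiC (40 or 20 nM final, by batch activity) in 30 mM Tris pH 7.4, 100 mM KCl, 5 mM MgCl2, 1 mM DTT was treated with compound at 76 uM single dose, then 10 uM ATP, 30 min at 37 °C. ADP was read by HTRF Transcreener.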
Rango release inh – inhibitors of RanGTP-induced Rango-importin beta complex dissociation; O95149+P62826; Biochemical FRET Rango-importin beta, RanGTP-induced dissociation; Potency, µM (doses to about 46.1 µM), for inactives: at the highest dose activity change, negative = inhibition; hit rate 0.071% among 340,000; note: potency is the fitted concentration of half-maximal effect; % of control where 0% means no effect; nearly all actives have a fitted effect of over 45% in size
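Recombinant Rango FRET biosensor (EYFP–snurportin 1 IBB–cerulean CFP10) at 0.1 uM premixed with 0.25 uM importin beta in PBS, 1 mM DTT, 0.02% Tween-20, 0.1% BSA. Compound added 5 min; RanGTP-RCC1 (0.6 uM Ran, 2 mM GTP, 0.2 uM RCC1) then triggers release, read at 45 min.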
MmCpn inh – M. maripaludis TRiC chaperonin inhibition. purified Mm-Cpn ATPase, ADP Transcreener TR-FRET. Potency, µM (highest dose often 76.9 µM), inactives show at the highest dose activity, negative = inhibition, most hits filed as inhibitors. hit rate 0.031% among 330,000. AID 504842; active = well fitted inhibition curve with a large enough effect; inconclusive = small, poorly fitted or top-dose-only effect; note: potency is the fitted concentration of half-maximal effect; % is set by controls: 0 for no effect and ±100 for the full control effect; nearly all actives have a fitted effect of over 80% in size
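Reaction buffer contained 30 mM Tris pH 7.4, 100 mM KCl, 5 mM MgCl2 and 1 mM DTT. Mm-CPN (25 nM final) hydrolysed 10 uM ATP over 30 min at 37°C; ADP was read by HTRF.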
hERG WT inh – blocks the wildtype human KCNH2 potassium channel | Q12809 | hit rate 0.37% among 340,000 | activity change, % at 1.84 µM | U2OS, BacMam KCNH2, thallium flux FluxOr; hits give low values;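 active = maximum activity change below -70%; inconclusive = maximum activity change between -70% and -50%; inactive = maximum activity change above -50%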; note: % is set by controls: 0 for no effect and ±100 for the full control effect
Target sequence (Q12809 whole entry, looked up): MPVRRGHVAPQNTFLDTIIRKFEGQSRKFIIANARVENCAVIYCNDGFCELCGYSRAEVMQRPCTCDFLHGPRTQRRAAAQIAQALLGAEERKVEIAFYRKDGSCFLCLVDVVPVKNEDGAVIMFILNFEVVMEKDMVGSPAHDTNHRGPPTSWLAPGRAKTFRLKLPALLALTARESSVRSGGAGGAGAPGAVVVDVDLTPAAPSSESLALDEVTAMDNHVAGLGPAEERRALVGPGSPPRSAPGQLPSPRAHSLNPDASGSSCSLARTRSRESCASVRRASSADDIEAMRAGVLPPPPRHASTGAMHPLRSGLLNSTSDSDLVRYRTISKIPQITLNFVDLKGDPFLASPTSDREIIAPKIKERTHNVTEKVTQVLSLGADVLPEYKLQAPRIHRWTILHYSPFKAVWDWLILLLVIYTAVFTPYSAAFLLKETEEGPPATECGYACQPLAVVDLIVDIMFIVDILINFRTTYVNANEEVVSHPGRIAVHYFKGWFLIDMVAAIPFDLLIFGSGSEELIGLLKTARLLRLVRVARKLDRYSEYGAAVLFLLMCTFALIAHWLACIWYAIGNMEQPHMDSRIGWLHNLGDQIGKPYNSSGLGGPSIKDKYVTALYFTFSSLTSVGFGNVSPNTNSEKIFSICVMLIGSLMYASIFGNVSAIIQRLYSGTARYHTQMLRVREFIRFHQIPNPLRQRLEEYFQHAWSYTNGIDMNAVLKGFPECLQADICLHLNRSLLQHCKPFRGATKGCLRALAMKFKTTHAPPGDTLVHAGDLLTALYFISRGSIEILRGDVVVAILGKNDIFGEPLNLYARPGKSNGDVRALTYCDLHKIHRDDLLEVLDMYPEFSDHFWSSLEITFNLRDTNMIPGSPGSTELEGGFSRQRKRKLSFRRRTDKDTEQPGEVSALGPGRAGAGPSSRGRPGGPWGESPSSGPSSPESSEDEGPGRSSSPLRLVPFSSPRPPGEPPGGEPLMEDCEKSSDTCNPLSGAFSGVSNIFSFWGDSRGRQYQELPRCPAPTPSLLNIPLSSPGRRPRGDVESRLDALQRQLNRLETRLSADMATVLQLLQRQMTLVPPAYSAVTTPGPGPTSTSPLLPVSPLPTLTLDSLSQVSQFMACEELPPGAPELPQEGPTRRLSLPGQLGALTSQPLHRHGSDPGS
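U2OS cells were transduced with wild-type KCNH2 virus (2.03 x 10^8 / mL) for 4 h at room temperature, then cultured overnight at 37 C. Thallium flux was read with FluxOr dye. Rate constants were normalized to DMSO controls.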
Rango complex inh – inhibitors of Rango-importin beta complex formation. Q14974. Rango CFP/YFP FRET sensor + importin beta, 45 min. Potency, µM (top dose mostly 92.2 µM), for the others: at the highest dose inhibition of complex formation. hit rate 0.031% among 340,000. AID 540263;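 note: potency is the fitted concentration of half-maximal effect; 0% = DMSO wells and 100% = buffer wells lacking importin beta; nearly all actives have a fitted effect of over 15% in size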
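Inhibition scored from the CFP 486 nm/YFP 530 nm FRET ratio 45 min after adding 0.125 microM importin beta to 50 nM Rango biosensor preincubated 5 min with compound (room temperature, PBS with DTT, Tween-20, BSA). No-importin wells as positive control.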
KCNH2 3.1 block – blocks the human KCNH2 3.1 channel isoform. activity change, % (tested at about 1.8 µM). U2OS KCNH2 3.1, thallium flux FluxOr; hits give low values. AID 720553. hit rate 0.95% among 340,000;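 active = maximum activity change below -70%; inconclusive = maximum activity change from -70% to -50%; inactive = maximum activity change above -50%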;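 note: thallium influx rate constant from kinetic fluorescence after stimulation buffer; % is set by controls: 0 for no effect and ±100 for the full control effect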
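We transduce U2OS cells with the mutant 3.1 virus, culture them overnight, load FluxOr with Red40 quencher for 45 min, then add stimulation buffer and read kinetically for 2 min to derive a normalized rate constant.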
* = called active by the depositor; ? = inconclusive; / = no result given; [ ] = another dose, or the depositor's remark. Unless noted, calls come from the whole dose curve.

SMILES | CCT modulator | Rango release inh | MmCpn inh | hERG WT inh | Rango complex inh | KCNH2 3.1 block
O=C(CCCN1C(=O)C(c2ccccc2)Oc2cccnc21)NCCc1ccc(Cl)cc1 (centres undefined) | -125* | 11% | -9% | 13 | 1% | -1
O=[N+]([O-])c1ccc(N2CCN(C(=S)NCc3ccc(Cl)cc3)CC2)cc1 | -2 | -21% | -5% | -26 | ? | -93*
N#Cc1ccc2c(c1)C[C@]1(CCCCN3C(=O)c4ccccc4C3=O)Oc3c(c(=O)oc4ccccc34)C2O1 | / | / | -4%[15.4 µM] | / | / | /
CCn1cc(C(=O)N2CCCc3ccccc32)c2cc(OC)c(OC)cc2c1=O | -30* | 2% | 3% | -10 | 1% | -8
CN(C)CCCN(C(=O)c1ccco1)c1nc(-c2ccc(Cl)cc2)cs1 | -3 | -1% | 0% | 1 | 2% | -80*
COc1cccc(OCC(=O)NNC(=S)Nc2ccc(Cl)cc2Cl)c1 | 0 | -2% | -1% | 2 | 0% | 5
Cc1cc(N/N=C/c2ccccc2)nc(N)n1 | -3 | -11% | 2% | -14 | 5% | 32
CCOC(=O)c1c(NC(=S)Nc2ccccc2)sc2c1CC(C)(C)SC2 | 0 | -17% | 50µM* | -6 | ? | -15
COc1ccc(CNC(=O)c2ccc(Cl)c(S(=O)(=O)N3CCOCC3)c2)cc1OC | 0 | 1% | 0% | -3 | -11% | 8
O=C(Nc1ccc(S(=O)(=O)N2CCCC2)cc1)c1cccc(OC(F)F)c1 | 0 | 5% | -5% | -3 | 2% | -1
Cc1cccc(NC(=O)CCc2ccccc2)c1C | -49* | -7% | 1% | 4 | 0% | -2
Cc1ccc(C(=O)NC2CCS(=O)(=O)C2)cc1S(=O)(=O)N1CCCCCC1 (centres undefined) | -19 | -8% | -5% | 14 | -3% | -114*
COc1cccc(OCc2cc(C(=O)N3CCN(C)C(c4ccccc4)C3)no2)c1 (centres undefined) | -1 | 9% | -13% | -20 | 1% | 0
CCOc1cccc(NC(=O)C2CC(=O)NC(=Nc3ccccc3)S2)c1 (centres undefined) | 0 | -3% | 0% | 5 | 0% | -15
O=S(=O)(CCC1CCCCN1)c1ccccc1 (centres undefined) | 2 | -3% | 1% | 2 | 3% | 11
Cc1ccc([N+](=O)[O-])c(OCCN2CCCCCC2)c1 | -2 | -10% | -1% | 20 | -1% | 2
CNC(=S)N1C2CCCC1CC(NC(=O)c1ccc(C)cc1)C2 (centres undefined) | -48* | -2% | / | -15 | 1% | -1
O=C(CN1CCN(C(=O)c2cccc(-n3cnnn3)c2)CC1)Nc1ccccc1Cl | 1 | -12% | 1% | -38 | -1% | -73*
Cc1ccc(Nc2ccc(N3CCN(c4ccc([N+](=O)[O-])cc4)CC3)nn2)cc1 | 0 | -1% | 1% | -86* | 1% | -109*
CCC(c1ccccc1)c1nnc(NC(=O)c2ccco2)s1 (centres undefined) | -1 | 4% | -4% | 0 | -1% | -117*
Cc1ccc(S(=O)(=O)N2CCN(C(=O)COC(=O)Cc3c(F)cccc3Cl)CC2)c(C)c1 | 2 | 3% | / | 2 | 2% | -23
N#CCOC(=O)C1CSC2(c3ccc(Br)cc3)CCC(=O)N12 (centres undefined) | -1 | 0% | 2% | 21 | 1% | 15
Cc1ccc(C(=O)N2CCN(c3ccc(NC(=O)c4ccc(Br)o4)cc3)CC2)cc1 | -16 | -4% | 1% | 14 | 0% | -83*
O=C(c1ccco1)N1CCN(Cc2nc(-c3cccs3)no2)CC1 | 0 | -6% | 2% | 2 | 0% | 14
Cc1ccccc1P(=O)(c1ccccc1)c1ccccc1C | 2 | / | / | 5 | / | -1
CC(=O)c1c(N2CCOCC2)nc2ccc(Br)cc2c1-c1ccccc1 | -1 | -7% | -6% | 2 | 0% | 1
O=C(c1ccc(-c2ccc([N+](=O)[O-])cc2)o1)N1CCCCC1 | 0 | 14% | -1% | 5 | -1% | 6
CCC(=O)Nc1cccc(-c2nnc(SCC(=O)c3ccccc3)n2C)c1 | 1 | 5% | -1% | 0 | 0% | -91*
O=C(NC1CCCCCCC1)c1ccc(Br)o1 | -2 | -5% | -1% | -11 | -4% | -199*
